IL1B secr inh: qHTS for Inhibitors of Inflammasome Signaling: IL-1-beta AlphaLISA Primary Screen; THP-1 LPS/ATP IL-1B secretion, AlphaLISA, 16 h; hits give low values; activity change, % at 57.5 µM; 4.7% of 360,000 active; AID 743279, 2014; in the data active = activity change below about -50%; inconclusive = mostly about -30% to -49%; also: % is scaled to controls: 0 for no effect and ±100 for the full control effect
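Secreted IL-1B measured by AlphaLISA bead assay after 16 h compound exposure of THP-1 cells; compounds (final up to 57.5 uM) added 1 h before LPS (250 ng/mL) and ATP (1.25 mM) stimulation; lower signal means less secretion.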
MCF10A rerep: A quantitative high throughput screen for small molecules that induce DNA re-replication in MCF 10a normal breast cells | 2.9% of 350,000 active | MCF 10A DNA re-replication, Hoechst nuclear intensity, 48 h | Potency, µM (highest dose often 46.1 µM), for inactives: at the top dose activity, positive = re-replication, actives largely listed as activators; also: potency is read from the fitted curve at half-maximal effect; % of control where 0% means no effect; nearly all actives have a fitted effect of over 50% in size
BCR signal inh: qHTS Assay to Find Inhibitors of Chronic Active B-Cell Receptor Signaling; ABC-DLBCL IkBa-CBG/CBR reporter, luminescence ratio, 4 h; Potency, µM (top dose mostly 46.1 µM), without a hit: at the highest dose activity change, negative = inhibition, actives largely listed as inhibitors; 0.05% of 340,000 active; active = well fitted inhibition curve with a large enough effect in the signal ratio, with a control signal flat, not every such curve was filed as active; inconclusive = small, poorly fitted or top-dose-only effect, or effect the other way, or a change in a side signal; the % refers to the signal ratio;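 also: potency is read from the fitted curve at half-maximal effect; plate controls were basal doxycycline-induced cells for no effect and cells given 10 µM MG132 for full effect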
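Cell line TMD8 (human ABC DLBCL), stably expressing tet-inducible CBG68-IkBa fusion and CBR; IMDM/0.5% FBS; cpd up to 46 uM; dox induction, 4 h, 37C/5% CO2; dual luminescence; green/red ratio; MG132 control.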
SW480 rereplic: A quantitative high throughput screen for small molecules that induce DNA re-replication in SW480 colon adenocarcinoma cells | 1.8% of 340,000 active | SW480 DNA re-replication, Hoechst DNA content imaging, 48 h | Potency, µM (highest dose often 46.1 µM), for inactives: at the highest dose re-replication activation, most hits filed as activators; also: potency is read from the fitted curve at half-maximal effect; % of control where 0% means no effect; nearly all actives have a fitted effect of over 55% in size
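First, 250 cells per well were seeded. Next, compound or vehicle (23 nL) was pinned in, plates sat 48 hr at 37 C. Finally Hoechst was added for 40 min before fluorescence scanning.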
TDP1 cell noCPT: qHTS for Inhibitors of human tyrosyl-DNA phosphodiesterase 1 (TDP1): qHTS in cells in absence of CPT; DT40 Tdp1-/- hTDP1 cells, no CPT, ATP luminescence, 48 h; AID 686978, 2013; Potency, µM (doses to about 46.2 µM), for the others: at the highest dose activity change, negative = growth inhibition, actives largely listed as inhibitors; 15% of 420,000 active; also: potency is read from the fitted curve at half-maximal effect; % is scaled to controls: 0 for no effect and ±100 for the full control effect; nearly all actives have a fitted effect of over 55% in size
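A cellular qHTS used chicken DT40 cells lacking endogenous Tdp1 but carrying stably transfected human TDP1. Compounds were applied without camptothecin, and cell growth kinetics were judged by ATP-dependent luminescence after ≥48 hr.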
DT40 TDP1 CPT: qHTS for Inhibitors of human tyrosyl-DNA phosphodiesterase 1 (TDP1): qHTS in cells in presence of CPT. AID 686979, 2013. 12% of 420,000 active. chicken DT40 Tdp1-/-;hTDP1 cells + 20 nM CPT, ATP luminescence, 48 h. Potency, µM (series often up to 46.2 µM), for inactives: at the highest dose activity change, negative = growth inhibition, actives largely listed as inhibitors; also: potency is read from the fitted curve at half-maximal effect; % is scaled to controls: 0 for no effect and ±100 for the full control effect; nearly all actives have a fitted effect of over 55% in size
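Chicken DT40 Tdp1-/- cells stably complemented with human TDP1 were seeded at 400 cells/well in medium containing 20 nM camptothecin, exposed to pin-transferred compounds, and grown at 37 °C for at least 48 hr. Viability was read as ATP luminescence.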
An asterisk follows results filed as active; u = inconclusive; x = no result shown; [ ] = another dose, or the depositor's remark. A selection: hits, their analogues and other compounds. The true share with any hit is near 19%. Unless noted, calls follow the shape of the dose curve; as a rule, active = well fitted curve in the direction sought with a large enough effect; inconclusive = small, poorly fitted or top-dose-only effect, or another doubt; inactive = no such curve, though single readings can be large; an effect the other way counts as inactive or inconclusive.

SMILES	IL1B secr inh	MCF10A rerep	BCR signal inh	SW480 rereplic	TDP1 cell noCPT	DT40 TDP1 CPT
O=C(NCCN1CCCCC1)c1ccc(I)cc1	x	x	x	x	u	-14%
COCC1CCCCN1C(=O)c1ccc2oc(CCCc3ccccc3)nc2c1 (stereo not drawn)	-5	11%	9%	10%	23µM*	18µM*
O=C(NCCNc1nccc(C(F)(F)F)n1)c1cccs1	9	-1%	10%	28%	-10%	-6%
Cc1ccc(S(=O)(=O)NNC(=O)C(=O)NNc2ccccn2)cc1	12	u	-12%	8%	u	u
O=S(=O)(c1ccc(Oc2ccccc2)cc1)N1CCOCC1	0	-5%	u	-1%	-18%	-5%
O=S(=O)(Nc1ccc2c3c(cccc13)CC2)c1ccccc1	6	x	x	x	13µM*	u
Cc1cc(C)n(CCc2nc(-c3ccc(C(C)(C)C)cc3)cs2)n1	-51*	u	u	14%	12µM*	23µM*
CN1CCc2nc(SCc3ccc(Cl)cc3)c(C#N)c(-c3cccs3)c2C1	-12	u	x	u	u	16µM*
Cn1c(=O)c2nc(NCc3ccccc3)cnc2n(C)c1=O	8	0%	4%	1%	13µM*	u
O=C(Nc1ccc2nc(SCC(=O)N3CCOCC3)sc2c1)c1ccc(F)cc1	x	x	x	x	12µM*	16µM*
Clc1cccc(CNc2ccn3nc(-c4ccc(OCc5ccccc5)cc4)cc3n2)c1	-16	x	x	x	u	16µM*
Cc1noc(C(=O)N2CC3(C)CC2CC(C)(C)C3)c1Cl (stereo not drawn)	52	15%	2%	2%	18µM*	u
CCOC(=O)c1c(NC(=O)c2ccccc2Cl)sc2c1CCc1ccccc1-2	-4	16µM*	u	-695%	u	u
CC(C)CN(/C=N/c1sc2c(c1C#N)CCCCC2)CC(C)C	16	2%	u	-6%	15µM*	21µM*
Cc1ccc(-c2csc(NC(=O)c3cccc([N+](=O)[O-])c3)n2)cc1	-1	u	-6%	-6%	-14%	-10%
c1cnc2ccc(C(c3nnnn3C3CCCCC3)N3CCCCC3)cc2c1 (stereo not drawn)	-15	0%	-1%	5%	u	-27%
OC(c1ccc(F)cc1)c1nc(-c2cnc3ccccc3c2)cs1 (stereo not drawn)	49	x	x	x	u	18µM*
CCOC(=O)C1CCN(C(=O)CSc2c3c(nc4ccccc24)CCC3)CC1	-130*	2%	2%	0%	u	u
CCOc1cc(CN2CCC(n3nccc3NC(=O)C3CC3)CC2)ccc1O	12	2%	0%	23%	2%	2%
COCCN(C(=O)CSc1cc(C)c2ccccc2n1)c1c(N)n(CC(C)C)c(=O)[nH]c1=O	6	3%	2%	0%	-1%	-8%
COc1ccc(C2N=C(c3ccccc3)NC(c3ccccc3)=N2)cc1	-29	2.6µM*	1%	u	-13%	-11%
COC(=O)[C@]1(C)N[C@H](CN(C)C(=O)Nc2ccc(C)cc2)[C@@H]2C(=O)N(C)C(=O)[C@@H]21	20	-20%	0%	10%	-16%	-29%
O=C(COc1ccc2ccccc2c1)N1c2ccccc2Sc2ccccc21	-19	13%	4%	9%	u	u
O=C(CCc1nnc(-c2ccc3c(c2)OCO3)o1)NCCc1ccccc1F	5	u	-6%	u	u	16µM*
Cc1ccnc(NC(=O)C(Cc2ccccc2)NC(=O)c2ccccc2)c1 (stereo not drawn)	-30	-6%	0%	-4%	16µM*	u
SMILES	IL1B secr inh	MCF10A rerep	BCR signal inh	SW480 rereplic	TDP1 cell noCPT	DT40 TDP1 CPT
Cc1ccc([C@@H]2CC=C(C(=O)O)CN2S(=O)(=O)c2ccc(C)cc2)cc1	54	6%	18%	2%	0%	-2%
O=C(NC1CCCCC1)C(c1ccco1)N(Cc1cccs1)C(=O)Cn1nnc2ccccc21 (stereo not drawn)	8	-5%	-4%	1%	-27%	u
O=C(CCNc1ccc(Cc2ccncc2)cc1)c1cccc([N+](=O)[O-])c1	-109*	u	u	-1%	16µM*	18µM*
CCCCCCCCN1[C@@H](CC(=O)OCC)c2cc(C(F)(F)F)ccc2S1(=O)=O	28	u	x	-2%	16µM*	u
CCn1ccc(C(=O)Nc2c(C)nn(Cc3c(F)c(F)c(F)c(F)c3F)c2C)n1	24	-1%	-5%	-34%	16µM*	u
COc1ccc(N(CC(C)C)S(=O)(=O)c2nnc(NC(=O)c3cccs3)s2)cc1	x	x	x	x	21µM*	u
CC(C)(C)OC(=O)NN1CC(=O)N2Cc3[nH]c4ccccc4c3C[C@H]2C1=O	25	1%	-3%	-24%	17%	-2%
CC(=O)Nc1ccc(C(=O)CSc2nnnn2C2CCCC2)cc1	7	-1%	1%	u	-6%	-13%
CCc1nc2ccc(C(=O)NCc3ccc(OC)cc3)cn2c1N(C)C(=O)Cc1ccccc1	12	x	x	x	21µM*	u
CC(C)(C)c1ccc(-n2ncc3c2CCCC3NC(=O)c2ccncc2)cc1 (stereo not drawn)	18	17%	x	2%	10µM*	12µM*
CC(C)(C)CNC(=O)c1cccc2c1C(=O)c1ccc(N3CCCC3)cc1S2(=O)=O	-10	11%	0%	-2%	16µM*	21µM*
Cc1ccc(N(CC(=O)NCc2ccccn2)S(=O)(=O)c2ccccc2)cc1C	0	6%	u	0%	-24%	1%
O=C(Cc1ccccc1)NNC(=S)NC(=O)c1cccs1	69	10%	u	u	u	u
O=C(C[C@H]1C[C@@H]2c3cc(NC(=O)Nc4ccccc4)ccc3O[C@@H]2[C@@H](CO)O1)NCC1CC1	12	x	x	x	u	0%
Cc1cnc(CNc2ncncc2-c2cccc(C#N)c2)cn1	x	x	x	x	0%	-6%
O=C(O)c1ccccc1C(=O)c1cccc2ccccc12	18	-2%	4%	2%	0%	3%
Cc1cccc(NC(=O)CSc2nncn2C)c1	x	x	x	x	12%	-11%
COC1=C(Br)C(=O)c2nc(C)ccc2C1=O	-28	x	x	x	0.58µM*	0.65µM*
O=c1c(N=Nc2ccc(O)cc2)c(-c2ccccc2)[nH]n1-c1ccc([N+](=O)[O-])cc1	-22	1%	7%	u	16µM*	u
Cc1cc(C(=O)NC2CCCc3c2cnn3-c2cc(F)cc(F)c2)nn1C (stereo not drawn)	10	18%	1%	-3%	u	u

Screening data from PubChem.
